This is a sample that favours compounds with a hit; in the whole collection about 10% have one here.
BAZ2B block = BAZ2B (human) inhibition | Q9UIF8 | AlphaScreen BAZ2B-H3K14Ac peptide displacement | Potency, µM (highest dose often 114 µM), without a hit: top-dose activity change, negative = inhibition, usual class: inhibitors | actives 4.4% (n = 360,000); also: potency is read from the fitted curve at half-maximal effect; % is scaled to controls: 0 for no effect and ±100 for the full control effect; nearly all actives have a fitted effect of over 60% in size
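AlphaScreen luminescence quantifies BAZ2B engagement of H3K14Ac peptide; the protein and biotinylated peptide are both at 50 nM final, buffer PBS pH 7.4 with 0.01% Tween-20, all steps at room temperature.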
HP1b chromo inh = HP1-beta chromodomain-methylated histone interaction inhibition; P83916; AlphaScreen HP1-beta / biotin-H3K9me3 peptide binding; Potency, µM (titrated, usually from 114 µM), without a hit: at the highest dose activity change, negative = inhibition, hits mostly inhibitors; actives 0.56% (n = 390,000); AID 540317; also: potency is read from the fitted curve at half-maximal effect; nearly all actives have a fitted effect of over 70% in size
Target sequence (P83916 whole entry, looked up): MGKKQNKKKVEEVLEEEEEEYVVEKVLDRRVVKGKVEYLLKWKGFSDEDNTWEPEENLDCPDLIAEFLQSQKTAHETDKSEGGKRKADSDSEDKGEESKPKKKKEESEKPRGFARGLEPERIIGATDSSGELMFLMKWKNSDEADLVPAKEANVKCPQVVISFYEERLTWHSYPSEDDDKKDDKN
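AlphaScreen: HP1-beta (50 nM) preformed 30 min with biotin-H3(1-18)K9me3 peptide (50 nM) in PBS pH 7.4, 0.01% Tween-20. Compound added for 30 min at RT, then streptavidin donor/nickel chelate acceptor beads (10 ug/mL) for 30 min.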
JMJD2A Tudor = inhibitors of human JMJD2A Tudor domain | AlphaScreen JMJD2A-Tudor / H3K4me3 peptide binding | Potency, µM (doses to about 114 µM), inactives show at the top dose activity change, negative = inhibition, actives largely listed as inhibitors | O75164 | actives 4.4% (n = 390,000); also: potency is read from the fitted curve at half-maximal effect; % is scaled to controls: 0 for no effect and ±100 for the full control effect; nearly all actives have a fitted effect of over 50% in size
G9a block = G9a (human) methyltransferase inhibition. Q96KQ7. G9a H3K9 monomethylation, AlphaScreen, 2 h. Potency, µM (titrated, usually from 102 µM), without a hit: top-dose activity, negative = inhibition, most hits filed as inhibitors. actives 8.8% (n = 350,000); also: potency is read from the fitted curve at half-maximal effect; % is scaled to controls: 0 for no effect and ±100 for the full control effect; nearly all actives have a fitted effect of over 75% in size
Target sequence (Q96KQ7 913-1193 limits assumed): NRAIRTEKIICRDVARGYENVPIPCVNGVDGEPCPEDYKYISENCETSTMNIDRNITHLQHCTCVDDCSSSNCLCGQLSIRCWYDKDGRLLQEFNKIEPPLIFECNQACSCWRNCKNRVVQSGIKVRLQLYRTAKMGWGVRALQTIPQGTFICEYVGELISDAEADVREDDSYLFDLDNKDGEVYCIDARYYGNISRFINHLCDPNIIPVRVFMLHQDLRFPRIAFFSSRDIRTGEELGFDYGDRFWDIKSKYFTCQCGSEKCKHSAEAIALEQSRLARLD
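Compounds were preincubated with 20 nM G9a for 15 min, after which biotinylated H3K9 peptide (500 nM) and SAM (20 uM) started a 2 h room-temperature reaction. Monomethylated product was quantified by antibody-based AlphaScreen chemiluminescence.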
CtBP-E1A inh = blocks the CtBP interaction with E1A; AlphaScreen GST-E1A/His-CtBP binding, 1536-well; active compounds read low; activity change, % (test concentration not listed); actives 0.49% (n = 340,000); in the data active = activity change below about -65%; inconclusive = mostly about -30% to -63%; also: % is scaled to controls: 0 for no effect and ±100 for the full control effect
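In 5 uL wells, 23 nL compound meets equimolar GST-E1A and His-CtBP (5X stock 125 nM each) for 2 h, 37 °C. Beads (5X, 50 ug/mL) then 1 h, 37 °C, dark.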
Six1-Eya2 inh = inhibitors of human Six1/Eya2 interaction; Q15475+O00167; AlphaScreen GST-Six1/His-Eya2 binding, biochemical; active compounds read low; activity change, % (concentration not given with the values); actives 0.56% (n = 360,000); AID 651725; in the data active = activity change below about -65%; inconclusive = mostly about -30% to -63%; also: % is scaled to controls: 0 for no effect and ±100 for the full control effect
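Homogeneous AlphaScreen proximity assay pairing GST-Six1 with His-tagged Eya2 (added as 5X mix: 250 nM and 500 nM) in 50 mM Tris pH 8.0, 300 mM NaCl, 1 mM TCEP. Glutathione donor and nickel acceptor beads; 1 h, 37 °C, dark.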
An asterisk follows results filed as active; ? = inconclusive; . = no result shown; ! = a repeat was not active; [ ] = dose if it differs, or a comment. Unless noted, calls follow the shape of the dose curve; as a rule, active = well fitted inhibition curve with a large enough effect; inconclusive = small, poorly fitted or top-dose-only effect; inactive = no such curve, though single readings can be large or run the other way.

SMILES | BAZ2B block | HP1b chromo inh | JMJD2A Tudor | G9a block | CtBP-E1A inh | Six1-Eya2 inh
CCOc1ccc(CNC(=O)Cn2nc(C)c3c(C)n(-c4ccc(C)cc4)nc3c2=O)cc1 | -32% | 16% | 40µM*! | 16% | 1 | -7
C[C@]12CC[C@@H]3c4ccc(O)cc4CC[C@H]3[C@@H]1CCC2OC(=O)CCC1CCCC1 (stereo not given in full) | . | . | . | 2%[59 µM] | . | .
O=C(NCc1ccccc1Cl)c1cc(=O)[nH]c2ccccc12 | -1% | 36% | -4% | ? | -13 | -1
O=C(COc1ccc(Cl)cc1)NNC(=S)NCc1ccccc1 | 25% | 16% | -16% | 32µM* | -14 | 8
CN(C)c1cccc(NC2=CC(=[N+]3CCOCC3)CC(C)(C)C2)c1 | ? | -7% | 89µM* | 11µM* | -6 | -2
Cc1ccccc1OCC(=O)N/N=C/c1cccn1C | 45µM* | -18% | 8%[11.4 µM] | ? | -7 | -15
Cc1cc(F)ccc1NC(=O)c1csc2c1CCC(C)C2 (stereo not given) | 3% | 33% | -12% | -25%[59 µM] | . | .
O=C(Nc1cccc(-c2csc(Nc3ccccc3)n2)c1)c1cc([N+](=O)[O-])cc(C(F)(F)F)c1 | -12% | 16% | -35% | 50µM* | 11 | 1
CC(C)(C)Cc1c(-c2ccc(F)cc2)nc2ccc(Br)cn12 | . | . | . | . | 13 | 17
CCN(CC)c1ccc(NC(=O)c2cc3c(OC)cccc3[nH]2)cc1 | 20µM* | 45µM* | 16µM* | 8.9µM* | ? | ?
COc1ccc(-c2nnc3sc(CN4C(=O)c5ccccc5C4=O)nn23)cc1 | -1% | -7% | -3% | 35µM* | 2 | 1
COc1cc(OC)c(NC2=CC(=O)C(=O)c3ccccc32)cc1Cl | ? | ? | ? | 40µM* | . | -29
CC(=NNS(=O)(=O)c1ccc(C)cc1)c1ccncc1 | . | . | . | . | -6 | -1
COCCNc1ncnc2ccc(-c3ccccc3C(F)(F)F)cc12 | . | . | . | 3%[0.501 µM] | . | .
O=C1COc2ccc(C(=O)CSc3nnc(Cc4cccs4)n3-c3ccccc3)cc2N1 | 2% | 18% | 3%[57.1 µM] | 79µM* | -28 | -22
CCOc1cc(/C=N\Nc2nc(-c3ccc(C)cc3)c(NC(C)=O)s2)ccc1O | -38% | ? | 28µM* | 32µM* | ? | -22
O=C(NCc1ccc(Cl)cc1)c1ccc2c(c1)NC(=O)C(CS(=O)(=O)Cc1ccc(F)cc1Cl)N2 (stereo not given) | 10%[57.1 µM] | 18% | ? | 16µM* | . | .
Cc1cc(C)cc(NC(=O)COc2coc(CN3CCc4ccccc4C3)cc2=O)c1 | 8% | 28% | -18% | 5%[0.501 µM] | -2 | 0
Cc1cccc(NC2=CC(c3cccc(Br)c3)N(c3cccc(C)c3)C2=O)c1 (stereo not given) | -25% | 40% | -17% | -44%[59 µM] | . | .
Cc1cc(NC2=CC(=O)C(=O)c3ccccc32)no1 | . | 3% | -17% | . | ? | 8
CCC(C(=O)NCc1ccccc1Cl)n1c(=O)c2cccn2c2ccccc21 (stereo not given) | -11% | 20% | -21% | -31%[59 µM] | . | .
O=C(CN1c2cccc3cccc(c23)S1(=O)=O)Nc1ccccc1 | . | 21% | -7% | 12% | -7 | -1
S=c1[nH]c2cnccc2n1Cc1ccccc1 | -18% | 11% | 18µM* | 7.1µM* | 0 | 0
COC(=O)c1ccc(NC(=O)CSc2nn3c(=O)c(C)nnc3s2)cc1 | 0% | 79% | ? | 99% | -93* | -67*
O=C1CC(N2CCCCCC2)C(=O)N1c1ccc(F)cc1 (stereo not given) | -18% | 35% | -5% | 11µM* | . | 2
SMILES | BAZ2B block | HP1b chromo inh | JMJD2A Tudor | G9a block | CtBP-E1A inh | Six1-Eya2 inh
Cc1c(Br)cccc1NC(=O)C1(C)CCN1Cc1ccc(OC(C)C)cc1 (stereo not given) | . | . | . | . | 11 | 9
O=C(C1CCCN(Cc2ccc([N+](=O)[O-])cc2)C1)N1CCCCC1 (stereo not given) | 56µM* | ? | 25µM* | 28µM* | . | -7
O=C1S/C(=C\c2ccc(N3CCOCC3)o2)C(=O)N1Cc1ccc(F)cc1 | -31% | -8% | ? | ? | -11 | -1
CCC(C)NC(=O)C1c2ccccc2C(=O)N(c2ccc(OC)cc2)C1c1ccc(OC)cc1 (stereo not given) | 3% | -9% | 20µM* | 2%[59 µM] | 2 | 8
CCOC(=O)c1cc(-c2ccccc2)n(CCC(=O)Nc2ccc(Cl)c(C(F)(F)F)c2)c1C | 1% | 46% | -23% | -5%[59 µM] | . | .
CS(=O)(=O)N1CCN(c2ccccc2NC(=S)NC(=O)c2cccs2)CC1 | ? | 16% | -11%[11.4 µM] | 17% | . | 0
COc1cccc(-c2nc(N3CCC(C)CC3)c3ccccc3n2)c1O | ? | -44% | 56µM* | 35µM* | 5 | -3
OCCN1CCN(c2ncnc3c2c(-c2ccccc2)cn3-c2ccc(F)cc2)CC1 | ? | -17% | ? | -44% | -2 | -13
CC(=O)Nc1cccc(-c2csc(Nc3ccccn3)n2)c1 | -11% | 6% | ? | 16%[0.0925 µM] | 7 | -9
CC1CCCCN1S(=O)(=O)c1ccc(C(=O)N2CCOCC2)cc1 (stereo not given) | 18% | 10% | -6% | 56µM* | 5 | 2
COc1cccc(C(=O)Nc2ccc3nc(N4CCC(C)CC4)cc(C)c3c2)c1 | 1% | 20% | -28% | -2%[59 µM] | . | .
c1ccc(Cn2nnnc2C(c2cccs2)N2CCSCC2)cc1 (stereo not given) | 6% | -2% | -15% | 24%[59 µM] | -13 | 0
O=C(CSc1nc(=O)n(Cc2ccco2)c2c1CCC2)NCc1ccccc1 | -6% | 4% | -16% | 9%[59 µM] | . | .
COc1ccccc1OCC(=O)NNC(=O)CCCC(=O)NNC(=O)COc1ccccc1OC | -1% | 31% | 4% | ? | . | -3
COC(=O)C1=C(N)Oc2cc(N(C)C)ccc2C1c1ccccc1OC (stereo not given) | 40µM* | ? | 50µM* | 32µM* | ? | ?
CCCC(=O)NC(=S)c1c(C)n(C)n(-c2ccccc2)c1=O | -4% | 23% | -19% | 45µM* | -3 | -11
Cc1c(CN(C)CCc2ccccc2)c(=O)n(-c2ccccc2)n1C | ? | ? | 3.5µM* | 4µM* | 0 | 9
COc1cccc(/C=N/Nc2ncc(C)c(=O)[nH]2)c1OC | -2% | 24% | -9% | 32µM* | -1 | 3
CC(C)CC(=O)/C(=C\c1ccc(Cl)cc1Cl)n1cncn1 | -4% | 35% | -18% | 79µM* | . | -3
CCOc1ccc(-n2ccnc(SCC(=O)NCc3cccc(OC)c3)c2=O)cc1 | -1% | 33% | -14% | -30% | 11 | -5
O=C(Nc1ccc(F)cc1)C(c1ccnc2ccccc12)N1CCN(CC(=O)N2CCCC2)CC1 (stereo not given) | . | . | . | . | -1 | 2

Bioassay records from PubChem BioAssay.
